Test results published in PubChem BioAssay.
“And” between values parts separate entries of the source, which are not always exact repeats. Equal values may be shown once. Where a structure was tested more than once in an assay, its records may differ in their call. The source made the active and inactive calls.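 The calls were made as follows, unless noted: active = inhibition at or above 50% relative to wild type and mutant plate controls; inactive = inhibition below 50%.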

Legend:
[1] = inhibitors of TNFa-induced NFkB p65 translocation, primary screen, imaging, HUVEC, MLSMR starter and 10KST1 sets (AID 438;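 active = inhibition above 20% together with a positive visual image hit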;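 also: compound added about 3h40 before a 20 min TNFalpha stimulation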;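 as to inhibition: signal is the nuclear over cytoplasmic p65 intensity ratio per well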); settings: HUVEC TNFa-induced p65 nuclear translocation; cell count: measured here: nuclei count (cytotoxicity indicator), at 2.08 µM; inhibition: at 2 µM, stronger effect = higher value, 0% TNFa-plus-vehicle, 100% no-TNFa wells
[2] = inhibitors of mutant huntingtin aggregation, primary screen, imaging, exon1htt(103Q)mCFP cells, high-content imaging (AID 483;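 active = visual image review flags a hit and inhibition of aggregation exceeds 20%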;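 also: compound exposure lasted 3 days before fixation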;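 as to nuclei count: percent of the per-plate median nuclei count of sample wells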); settings: exon1htt(103Q)mCFP cell line, aggregate imaging, at 2 µM; inhibition of aggregation: stronger effect = higher value; nuclei count: measured here: cell count, toxicity
[3] = inhibitors of E-selectin induction by TNFa, primary screen, imaging, HUVEC, immunofluorescence, MLSMR starter and 10KST1 sets (AID 487;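 active = visually confirmed hit in the image check and inhibition above 20%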;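 as to inhibition: signal is fraction of cell area covered by stained E-selectin grains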;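 as to nuclei count: 100% = median nuclei count of all wells on the same plate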); settings: HUVEC TNFalpha-induced E-selectin immunofluorescence imaging, at 2 µM; inhibition: stronger effect = higher value; nuclei count: measured here: cell number, toxicity
[4] = DUSP6 inhibitors restoring Erk phosphorylation by chemical complementation, primary imaging in DUSP6-transfected HeLa (AID 609;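 active = compounds giving at least 50% inhibition in the cell-based MKP-3 phosphatase rescue imaging test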;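 as to inhibition: phospho-Erk level distribution per well compared with pooled transfected vehicle control wells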); settings: HeLa MKP-3 transfected, phospho-Erk imaging KS statistic, at 10 µM, cells stimulated with TPA for 15 min
[5] = target: Dual specificity protein phosphatase 6 (Homo sapiens) (UniProt Q16828); assay: as above; settings: HeLa MKP-3 transfected, phospho-Erk imaging KS statistic; at 10 µM; stronger effect = higher value; cells stimulated with TPA for 15 min
Sequence of Dual specificity protein phosphatase 6 (Homo sapiens) (Q16828 whole entry, looked up): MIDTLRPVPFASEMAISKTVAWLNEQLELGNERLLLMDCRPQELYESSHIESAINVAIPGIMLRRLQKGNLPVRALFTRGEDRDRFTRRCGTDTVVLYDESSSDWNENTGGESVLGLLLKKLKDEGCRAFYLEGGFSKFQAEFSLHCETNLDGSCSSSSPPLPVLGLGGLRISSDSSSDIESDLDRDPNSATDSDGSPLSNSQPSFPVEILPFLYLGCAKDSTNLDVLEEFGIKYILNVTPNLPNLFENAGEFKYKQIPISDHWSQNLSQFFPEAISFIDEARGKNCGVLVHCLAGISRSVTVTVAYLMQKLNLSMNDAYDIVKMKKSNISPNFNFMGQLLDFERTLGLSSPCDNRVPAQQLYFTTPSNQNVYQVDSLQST

[6] = target: Voltage-gated potassium channel subunit beta-2 (Rattus norvegicus) (UniProt P62483); assay: KvBeta enzyme negative modulators, primary screen, biochemical, NADPH fluorescence (AID 622;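 active = fluorescence slope higher than the sample average by over 3 SD, cut at about -0.22 in these data, passing the limit was not always enough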;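 also: slope of raw intensity against log time taken from 70 to 1610 s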); settings: recombinant KvBeta, 4-cyanobenzaldehyde reduction, at 10 µM, stronger effect = higher value
Sequence of Voltage-gated potassium channel subunit beta-2 (Rattus norvegicus) (P62483 whole entry, looked up): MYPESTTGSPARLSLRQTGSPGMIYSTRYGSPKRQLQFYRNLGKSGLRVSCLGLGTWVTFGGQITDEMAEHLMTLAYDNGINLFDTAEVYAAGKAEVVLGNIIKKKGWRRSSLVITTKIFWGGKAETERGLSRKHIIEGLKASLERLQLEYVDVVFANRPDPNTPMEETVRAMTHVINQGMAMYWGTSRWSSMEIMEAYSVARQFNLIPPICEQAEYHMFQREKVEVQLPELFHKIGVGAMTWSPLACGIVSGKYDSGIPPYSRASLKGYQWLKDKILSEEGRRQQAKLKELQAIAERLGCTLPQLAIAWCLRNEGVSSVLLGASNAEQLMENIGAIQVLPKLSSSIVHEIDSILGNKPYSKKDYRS

[7] = target: Voltage-gated potassium channel subunit beta-2 (Rattus norvegicus) (UniProt P62483); assay: KvBeta positive modulators, primary screen, biochemical, NADPH fluorescence (AID 623;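 active = NADPH fluorescence slope more negative than the mean of all samples by about 3 SD, 99.7% confidence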;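 also: fluorescence intensity change per second fitted from 20 to 320 s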); settings: Recombinant KvBeta, NADPH fluorescence decrease slope, 10 min; at 10 µM; stronger effect = lower value
[8] = target: Alpha-2C adrenergic receptor (Homo sapiens) (UniProt P18825); assay: modulators of alpha2C/GIRK thallium flux, primary screen, cell-based, HEK293 alpha2C/GIRK1/2 (AID 624;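 active = fluorescence slope after compound addition differing from the mean of all screened samples at 99.7% confidence, in either direction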;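 also: slope of fluorescence ratio to pre-addition baseline per second over 15 to 24 s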); settings: thallium flux BTC fluorescence, at 10 µM, actives lie on both sides
Sequence of Alpha-2C adrenergic receptor (Homo sapiens) (P18825 whole entry, looked up): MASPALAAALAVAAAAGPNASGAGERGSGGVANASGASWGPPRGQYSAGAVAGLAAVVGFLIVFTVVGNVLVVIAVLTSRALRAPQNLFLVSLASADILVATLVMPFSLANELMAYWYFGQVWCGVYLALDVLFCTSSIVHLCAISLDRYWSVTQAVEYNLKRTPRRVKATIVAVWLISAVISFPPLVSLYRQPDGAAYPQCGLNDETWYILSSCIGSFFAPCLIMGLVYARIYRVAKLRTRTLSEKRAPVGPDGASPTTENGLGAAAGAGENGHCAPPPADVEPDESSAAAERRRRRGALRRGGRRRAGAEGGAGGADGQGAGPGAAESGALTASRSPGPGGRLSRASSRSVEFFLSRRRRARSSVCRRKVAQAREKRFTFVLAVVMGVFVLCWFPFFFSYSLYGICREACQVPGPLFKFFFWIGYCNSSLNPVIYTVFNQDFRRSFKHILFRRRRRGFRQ

[9] = inhibitors of larval lipid processing in zebrafish, primary screen, whole organism, PED6 fluorescence, gall bladder and intestine (AID 686;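 active = a full or partial loss of lipid-probe fluorescence in the fish gall bladder, intestine or both, judged by eye; inactive = no fluorescence loss, or compound toxic to the fish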;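 also: larvae 5 to 7 days old with five fish per well; signal comes from phospholipase A2 cleavage of quenched PED6 carried via bile; overnight exposure to compound and PED6 before scoring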); settings: Zebrafish larvae PED6 lipid processing, fluorescence scoring; screened at 20 µM (by protocol)
[10] = inhibitors of Chlamydomonas gravitaxis, primary screen, whole organism, Chlamydomonas reinhardtii, WT vs cilia-less mutant, absorbance, 96-well (AID 463189); settings: OD600 absorbance, 2 days, at 10 µM, stronger effect = higher value;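 also: 0% = wild type cc124 cells in DMSO and 100% = ciliumless bld1 mutant cells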
[11] = inhibitors of Sendai virus-induced IRF3 signaling, primary screen, TLR/RLR signaling modifier project, cell-based, Sendai virus stimulus, luciferase, 10K MLSCN set (AID 602276;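 active = inhibition at or above 50% at 10 µM; inactive = inhibition below 50%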;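 also: firefly luciferase from ISG56 promoter only with Renilla not read in this screen; 0% = Sendai virus plus DMSO and 100% = medium plus DMSO without virus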); settings: HEK293 RL24 IRF3 luciferase reporter, at 10 µM, stronger effect = higher value
[12] = inhibitors of poly I:C-induced TLR3 signaling, primary screen, cell-based, poly I:C stimulus, luciferase, 10K MLSCN set (AID 602277;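 active = inhibition of the reporter signal at or above 50%; inactive = inhibition below 50%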); settings: HEK293-TLR3 RL24 IRF3 luciferase reporter, at 10 µM, stronger effect = higher value
[13] = measured here: cell density z-score
[14] = measured here: nuclear c-Myc green intensity z-score
[15] = measured here: nuclear pErk red intensity z-score, stronger effect = higher value

Row | Structure (SMILES) | cell count [1] | inhibition [1] | inhibition of aggregation [2] | nuclei count [2] | inhibition [3] | nuclei count [3] | z-score [4, 13] | z-score [4, 14] | z-score [4, 15] | inhibition [5] | fluorescence slope [6] | NADPH fluorescence slope [7] | slope [8] | outcome [9] | inhibition [10] | inhibition [11] | inhibition [12]
1 | COc1cc(N2C(=O)CSC23C(=O)Nc2ccccc23)cc(OC)c1OC (centres undefined) | 512 | -13.1% (inactive) | -13.9% (inactive) | 99.6% | -26.2% (inactive) | 105% | -0.126 | -0.03 | 0.793 | 1.6e-07% (inactive) | -0.342 (inactive) | 6.8e-06 (inactive) | 0.00524 (inactive) | inactive | 24.8% (inactive) | 2.33% (inactive) | 10.8% (inactive)
2 | Cc1ccc(Cl)c(Nc2ccccc2C(=O)O)c1Cl | 583 | 1.3% (inactive) | 12.3% (inactive) | 91.1% | -70.5% (inactive) | 95.9% | -0.43 | -0.511 | -0.695 | -8.38% (inactive) | -0.487 (inactive) | -4.2e-05 (inactive) | 0.00556 (inactive) | inactive | 20.2% (inactive) and 61% (active) | 16.4% (inactive) | 40.3% (inactive)
3 | CN1CCN(CCCN2c3ccccc3Sc3ccc(C(F)(F)F)cc32)CC1 | 613 | 4.1% (inactive) | -9.7% (inactive) | 101% | -23.1% (inactive) | 121% | 0.592 | 0.844 | 1.24 | -5.24% (inactive) | -0.437 (inactive) | -1.6e-05 (inactive) | 0.00437 (inactive) | inactive | 35.7% (inactive) and 164% (active) | 18.2% (inactive) | 40.2% (inactive)
4 | O=C(O)c1cc(O)c2c(c1)C(=O)c1cccc(O)c1C2=O | 610 | -3% (inactive) | 26.7% (inactive) | 100% | -98.1% (inactive) | 128% | 0.571 | -1.15 | 1.27 | 3.45% (inactive) | -0.417 (inactive) | -1.3e-05 (inactive) | -0.00744 (active) | inactive | 2.72% (inactive) | 18% (inactive) | 42.8% (inactive)
5 | CC(C)CCNC(=O)[C@H](CC(C)C)NC(=O)[C@H]1O[C@@H]1C(=O)O | 625 | -6.9% (inactive) | 11.7% (inactive) | 98.3% | -39.7% (inactive) | 134% | 0.0708 | 0.541 | 0.76 | 9.37% (inactive) | -0.496 (inactive) | -1.1e-05 (inactive) | 0.00458 (inactive) | inactive | 10.6% (inactive) | 10.1% (inactive) | 34.8% (inactive)
6 | CC(=O)OCC(=O)[C@H]1CC[C@H]2[C@@H]3CCC4=CC(=O)CC[C@]4(C)[C@H]3CC[C@]12C | 599 | -7.8% (inactive) | -27.4% (inactive) | 83.1% | -142% (inactive) | 132% | -1.17 | 0.0337 | 1.04 | 11.3% (inactive) | -0.472 (inactive) | -1.7e-05 (inactive) | 0.00411 (inactive) | inactive | 6.25% (inactive) | -2.65% (inactive) | 25.6% (inactive)
7 | Cc1nc2ccccn2c(=O)c1CCN1CCC(C(=O)c2ccc(F)cc2)CC1 | 712 | 2.4% (inactive) | -22.1% (inactive) | 103% | -63.6% (inactive) | 126% | 2.25 | 1.22 | -0.61 | 19% (inactive) | -0.464 (inactive) | 1.2e-06 (inactive) | 0.00457 (inactive) | inactive | 0.607% (inactive) and -12.6% (inactive) | 19.4% (inactive) | 35.8% (inactive)
8 | COC(=O)Nc1nc2ccc(Sc3ccccc3)cc2[nH]1 | 678 | 4.6% (inactive) | 9.4% (inactive) | 103% | -3.1% (inactive) | 76.4% | -0.13 | 0.104 | -0.162 | -5.24% (inactive) | -0.475 (inactive) | -5.5e-05 (inactive) | 0.00514 (inactive) | inactive | -5.89% (inactive) | 43% (inactive) | -12.9% (inactive)
9 | O/N=C/c1ccc(OCC(O)COc2ccc(/C=N/O)cc2)cc1 | 678 | 3.9% (inactive) | 8.1% (inactive) | 104% | -37.7% (inactive) | 114% | 0.736 | -0.218 | -0.78 | -8.59% (inactive) | -0.33 (inactive) | -1e-05 (inactive) | 0.00891 (inactive) | inactive | 13.7% (inactive) | -3.4% (inactive) | -9.91% (inactive)
10 | CN(C)c1ccc(O)c2c1CC1CC3[C@@H](N(C)C)C(=O)C(C(N)=O)=C(O)[C@]3(O)C(=O)C1=C2O (some centres undefined) | 516 | -12.2% (inactive) | 71.3% (active) | 103% | -55.7% (inactive) | 131% | 0.362 | 0.874 | 0.268 | 1.48% (inactive) | -0.51 (inactive) | -5e-06 (inactive) | 0.00461 (inactive) | inactive | 82.6% (active) | 17.8% (inactive) | 26.1% (inactive)
11 | Cc1ccc(/C(O)=C2/C(=O)C(=O)N(Cc3ccco3)C2c2cccs2)cc1 (centres undefined) | 592 | -1.5% (inactive) | -9.7% (inactive) | 111% | -40.6% (inactive) | 136% | -0.164 | 0.546 | 1.58 | -18.6% (inactive) | -0.497 (inactive) | -6.4e-05 (inactive) | 0.00587 (inactive) | inactive | -4.07% (inactive) | -8% (inactive) | 3.2% (inactive)
12 | OC(CCN1CCCC1)(c1ccccc1)C1CCCCC1 (centres undefined) | 573 | 6.7% (inactive) | -8.9% (inactive) | 114% | -40.8% (inactive) | 106% | 1.31 | -0.388 | -1.18 | 19.2% (inactive) | -0.528 (inactive) | -6.1e-05 (inactive) | 0.00512 (inactive) | inactive | 37.7% (inactive) | 0.492% (inactive) | -2.26% (inactive)
